Screening data as filed in PubChem.
Sampled rows, rich in hits. Any-hit rate of the full collection: about 19%.
DT40 TDP1 no CPT – qHTS for Inhibitors of human tyrosyl-DNA phosphodiesterase 1 (TDP1): qHTS in cells in absence of CPT; DT40 Tdp1-/- hTDP1 cells, no CPT, ATP luminescence, 48 h; 420,000 tested, 15% active; Potency, µM (highest dose often 46.2 µM), without a hit: at the highest dose activity change, negative = growth inhibition, usual class: inhibitors; AID 686978, 2013; further: nearly all actives have a fitted effect of over 55% in size
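Readout: luminescence from CellTiter-Glo after 30 min in the dark at RT. Cells: DT40 Tdp1-/- with stable hTDP1, 400/well. Exposure: compounds alone, ≥48 hr, 37 °C.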
DT40 TDP1 CPT – qHTS for Inhibitors of human tyrosyl-DNA phosphodiesterase 1 (TDP1): qHTS in cells in presence of CPT | Potency, µM (top dose mostly 46.2 µM), inactives show at the highest dose activity change, negative = growth inhibition, actives largely listed as inhibitors | chicken DT40 Tdp1-/-;hTDP1 cells + 20 nM CPT, ATP luminescence, 48 h | 420,000 tested, 12% active; further: nearly all actives have a fitted effect of over 55% in size
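Chicken DT40 Tdp1-/- cells complemented with human TDP1, 400 cells/well, exposed to compounds plus 20 nM camptothecin for at least 48 h at 37 C; viability read as ATP content by CellTiter-Glo luminescence.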
RORg inh – qHTS for inhibitors of ROR gamma transcriptional activity | Nuclear receptor ROR-gamma (Mus musculus), P51450 | Drosophila S2 Gal4-RORgamma UAS-luciferase reporter, 20 h | Potency, µM (top dose mostly 53.6 µM), without a hit: top-dose activity change, negative = inhibition, hits mostly inhibitors | 310,000 tested, 5.4% active | AID 2551, 2010; further: nearly all actives have a fitted effect of over 60% in size
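Luciferase reporter read in Schneider cells carrying Gal4-RORγ (mouse) and UAS-Photinus luciferase; cells given compound 1 h before 700 uM copper sulfate induction, then incubated 20 h at ambient temperature.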
VP16 counter – VP16 counterscreen qHTS for inhibitors of ROR gamma transcriptional activity. Drosophila S2 Gal4-VP16 UAS-luciferase, luminescence, 20 h. Potency, µM (series often up to 53.6 µM), for inactives: at the highest dose activity, negative = inhibition, actives largely listed as inhibitors. 310,000 tested, 3.5% active;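 further: Gal4-VP16 expression switched on by copper sulfate through the metallothionein promoter; nearly all actives have a fitted effect of over 50% in size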
TDP1 inh – qHTS Assay for Inhibitors of Tyrosyl-DNA Phosphodiesterase (TDP1); 350,000 tested, 0.28% active; Potency, µM (highest dose often 130 µM), for the others: top-dose activity change, negative = inhibition, most hits filed as inhibitors; Tyrosyl-DNA phosphodiesterase 1 (Homo sapiens), Q9NUW8; recombinant TDP1, AlphaScreen DNA substrate cleavage; further: nearly all actives have a fitted effect of over 40% in size
Target sequence (Q9NUW8 whole entry, looked up): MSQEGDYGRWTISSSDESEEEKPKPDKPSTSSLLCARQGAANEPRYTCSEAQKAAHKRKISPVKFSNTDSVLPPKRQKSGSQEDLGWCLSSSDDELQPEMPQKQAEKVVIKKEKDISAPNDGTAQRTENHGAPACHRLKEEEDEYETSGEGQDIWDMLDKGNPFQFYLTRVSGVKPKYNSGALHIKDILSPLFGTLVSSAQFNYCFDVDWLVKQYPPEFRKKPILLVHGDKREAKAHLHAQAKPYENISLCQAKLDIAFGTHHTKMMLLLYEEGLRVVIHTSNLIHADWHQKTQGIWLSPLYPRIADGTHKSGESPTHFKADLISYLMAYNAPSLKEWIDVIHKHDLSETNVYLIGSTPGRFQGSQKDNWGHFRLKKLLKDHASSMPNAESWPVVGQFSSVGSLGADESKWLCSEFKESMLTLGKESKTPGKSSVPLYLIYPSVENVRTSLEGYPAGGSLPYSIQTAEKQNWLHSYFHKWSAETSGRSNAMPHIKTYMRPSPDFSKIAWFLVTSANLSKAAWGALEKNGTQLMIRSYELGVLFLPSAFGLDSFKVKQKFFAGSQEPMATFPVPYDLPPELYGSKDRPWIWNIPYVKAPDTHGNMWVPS
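AlphaScreen read-out: signal falls as enzyme removes the 3' tyrosine-FITC from a 5'-biotinylated DNA oligo (15 nM, 5 min, RT). Enzyme was E. coli-made recombinant Tdp1 at 1 nM, exposed to compound for 15 min beforehand; beads 10 ug/ml, 10 min.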
An asterisk follows results filed as active; ? = inconclusive; · = not tested or not shown; [ ] = another dose, or the depositor's remark. The call rests on the fitted dose curve; in most records, active means well fitted curve in the direction sought with a large enough effect; inconclusive means small, poorly fitted or top-dose-only effect, or another doubt; inactive means no such curve, though single readings can be large; an effect the other way counts as inactive or inconclusive. On the % scale 0 is the no-effect control and ±100 the full control effect; potency means the concentration at half of the fitted maximal effect.

SMILES | DT40 TDP1 no CPT | DT40 TDP1 CPT | RORg inh | VP16 counter | TDP1 inh
Cc1ccc(SCCN2CCN(CC(C)C)CCC2=O)cc1 | ? | ? | 14.7% | -8.3% | -1.5%
CCOC(=O)c1c(C)[nH]c(C(=O)COC(=O)COc2ccccc2C)c1C | 3.6% | 2.7% | 6.1% | 6.3% | 4.2%
COc1ccc(-c2cn3nc(N4CCCC(C(=O)Nc5cc(C)ccc5C)C4)sc3n2)cc1 (stereo not given) | 16.4µM* | 23.1µM* | · | · | -1.2%
COc1ccc(CCNC(=O)c2ccc3nc(N4CCOCC4)sc3c2)cc1OC | ? | ? | -36.4% | -2.8% | ·
Cc1cc(NN)nc(Cc2ccccc2)n1 | -4.6% | -24.2% | -41.2% | 4.5% | ·
COc1cccc(C(=O)NC(C)c2nnc3n2CCN(CC=C(C)C)CC3)c1 (stereo not given) | -18.8% | -6.1% | · | · | ·
CN(C)/C=N/c1c(C#N)cnn1-c1ccc(C(F)(F)F)cn1 | -18.5% | -23.0% | 0.0% | -2.4% | 2.1%
CCCN(Cc1cc2cc(C)ccc2[nH]c1=O)C(=O)c1cccc(Cl)c1 | 23.1µM* | ? | · | · | 7.4%
O=c1cc(CSc2nnc(NC3CCCCC3)s2)nc2sccn12 | -6.9% | 20.9% | 27.1% | -3.9% | 0.0%
CNc1ccc(/C=C2\COc3ccccc3C2=O)cc1[N+](=O)[O-] | 11.6µM* | ? | 37.2% | ? | 1.9%
O=S(=O)(c1ccc(NC(=S)N/N=C/c2ccc(N3CCOCC3)cc2)cc1)N1CCOCC1 | 3.66µM* | 4.11µM* | ? | 6.31µM* | 7.1%
O=C(/C=C/c1ccccc1)c1ccc2c(c1)OCCCCO2 | ? | -29.4% | ? | ? | 0.0%
O=C(NCc1cccc(Cl)c1)C1CCCN(c2ncnc3c2nc2n3CCCCC2)C1 (stereo not given) | 11.6µM* | -0.9% | 20.6% | -1.9% | 2.8%
CCC(C)(C(=O)NC1CCCC1)N(Cc1cccs1)C(=O)c1ccc2c(c1)OCO2 (stereo not given) | 20.6µM* | 18.4µM* | 6.1% | -10.6% | -5.7%
COc1ccc(C2CC=C(C(C)=O)CN2S(=O)(=O)c2ccccc2)cc1 (stereo not given) | 20.6µM* | ? | · | · | ·
CS(=O)(=O)NNC(=O)C1Cc2c(ccc3ccccc23)O1 (stereo not given) | -5.4% | -11.7% | 17.8% | 2.1% | ·
O=C(CNc1cccc(S(=O)(=O)N2CCCCCC2)c1)Nc1cccc([N+](=O)[O-])c1 | 23.1µM* | ? | · | · | 1.5%[56.1 µM]
Cn1/c(=N/N=C/c2ccccn2)sc2ccccc21 | ? | 15.9% | 10µM* | ? | 9.8%
Cc1nc(N)sc1C(=O)N/N=C/c1ccccc1[N+](=O)[O-] | · | · | ? | 17.1% | -2.6%
Cc1ccc(SCCC(=O)OC(C(=O)NC(N)=O)C(C)C)cc1 (stereo not given) | 16.4µM* | 16.4µM* | -4.1% | ? | -2.7%
CCCCNC(=O)C1CCC(CNS(=O)(=O)c2cccc3nsnc23)CC1 (stereo not given) | 0.1% | -5.2% | 1.1% | -7.4% | 3.1%
COc1cc(C2NC(=S)NC(c3ccccc3)=C2C(C)=O)cc(Br)c1OCC(N)=O (stereo not given) | -1.7% | 2.3% | -19.5% | 5.3% | 5.5%
CCC(C)[C@H]1CN=C(N)N1CCc1cccc(F)c1 (stereo not given in full) | 13µM* | 18.4µM* | · | · | ·
CCOc1ccccc1NC(=O)C1CCCN1S(=O)(=O)c1ccc2nc(-c3ccccc3)[nH]c2c1 (stereo not given) | 6.51µM* | 10.3µM* | · | · | 5.1%
Cc1nnc(N2C(=O)C(=O)/C(=C(/O)c3ccc4c(c3)OCCO4)C2c2ccc(F)cc2)s1 (stereo not given) | 9.0% | -15.3% | -1.4% | 2.3% | 5.2%
Cc1cccc(NC(=O)c2nc[nH]c2C(=O)N[C@H](C)c2ccccc2)c1 | ? | ? | · | · | -0.1%
